This is an account of results in PubChem BioAssay AID485364 (National Center for Advancing Translational Sciences (NCATS), 2010).

Out of some 360,000 compounds screened, about 11,000 (3.1%) were called active. A call without a number means that no potency is given here. Not shown: some 4% with an inconclusive outcome. This is one part of a sample in which actives are shown more often than they occur. Calls come from the whole dose curve; as a rule, active = well fitted inhibition curve with a large enough effect; inconclusive = small, poorly fitted or top-dose-only effect; inactive = no such curve, though single readings can be large or run the other way.
Potency is the fitted concentration of half-maximal effect.

This assay concerns the target Schistosoma mansoni thioredoxin glutathione reductase (TGR) (UniProt Q962Y6). Briefly: qHTS Assay for the Inhibitors of Schistosoma Mansoni Peroxiredoxins. Note: nearly all actives have a fitted effect of over 60% in size. The note with it: purified TGR, DTNB reduction, TNB absorbance 405 nm; series mostly up to 114 µM. The essentials:
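TGR 20 nM + NADPH 100 uM (dispensed conc.), cpd preinc 15 min RT; start with NADPH (500 uM addition) then DTNB (15 mM addition). Kinetic TNB absorbance, 405 nm filter. Four-parameter Hill fit across titration.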
A general note: qHTS replaces the single test concentration by a dilution series.
With `CC(OC(=O)CN1C(=O)COc2ccccc21)C(=O)NCc1ccc(F)cc1` (configuration not stated), the Potency entry is “inactive”. The value for `CC(C)CC(=O)NCC(c1ccc2c(c1)OCO2)N1CCN(c2ccc(F)cc2)CC1` (configuration not stated) was “inactive”; that for `CC1CCCN(CC(=O)Nc2cc(Cl)ccc2Oc2ccccc2)C1` (configuration not stated) was “inactive”. The value for `Cc1ccc(CNC(=O)CSc2c(C)cnc3c2c(=O)n(C)c(=O)n3C)cc1` was “inactive”; that for `O=C(C1CCCO1)N1CCC(c2nc3ccccc3[nH]2)CC1` (configuration not stated) was “inactive”. The value for `CCCN1CCN(CCCNC(=O)c2ccc3nc(Cc4ccccc4)oc3c2)CC1` was “inactive”; that for `O=C(CS(=O)(=O)c1ccccc1)Nc1ccc(S(=O)(=O)Nc2ccccn2)cc1` was “inactive”. Turning to `COCCCNC(=O)C1CC(=O)N(CCc2ccc(F)cc2)C1` (configuration not stated), the Potency entry is “inactive”.

Turning to `COc1ccccc1N(C(=O)Cn1nnc2ccccc21)C(C(=O)NCc1ccco1)c1ccc(C)o1` (configuration not stated), the Potency was 44.7 µM (active). The value for `CCn1cc(C(=O)N2CCN(c3cc(C)ccc3C)CC2)c(=O)c2cc(S(=O)(=O)N(C)C3CCCCC3)ccc21` was “inactive”; that for `Cc1cccc(OP(=O)(Nc2c(C)n(C)n(-c3ccccc3)c2=O)Oc2cccc(C)c2)c1` was “inactive”; that for `O=C(NCC(=O)N1CCN(c2ccccc2F)CC1)c1cccs1` was “inactive”. In the case of `Cc1ccc(Cl)cc1NC(=O)CCC(=O)N1CC(C)Sc2ccccc21` (configuration not stated) it was “inactive”; in that of `O=C1NC(=O)N(Cc2ccco2)C(=O)/C1=C\c1ccc(-c2ccc(F)cc2)o1`, 11.2 µM (active); in that of `COc1cc(NC(=O)CN2CCN(S(=O)(=O)c3ccc(Br)cc3)CC2)cc(OC)c1`, “inactive”. In the case of `CCCn1c2ccccc2c2cnn(CC(=O)NCC3CCN(Cc4ccc(C)cc4)CC3)c(=O)c21` it was “inactive”; in that of `CCC(Sc1nc2n[nH]c(C)c2c(=N)n1-c1ccccc1Cl)C(=O)N(CC)CC` (configuration not stated), “inactive”; in that of `Cc1ccc(CN2CCc3nc(N4CCN(C)CC4)ncc3C2)cc1`, “inactive”. `COc1cc(CN2CCC(n3nccc3NC(=O)CCCc3ccccc3)CC2)ccc1O`: the Potency is 44.7 µM (active). Take `CCn1c2ccc(F)cc2c2nnc(SCCN3CCOCC3)nc21`: the Potency result was “inactive”. Turning to `COc1cccc(NC(=O)Nc2ccc3c(c2)N(C)C(=O)c2ccccc2S3)c1`, the Potency entry was “inactive”.

As to `COc1cc(C(=O)NCCc2csc3nc(-c4ccccc4C)nn23)cc(OC)c1OC`, the Potency entry was “inactive”.

Regarding `CCOC(=O)C(NC(=O)CC(C)C)(Nc1sc2c(c1C(N)=O)CCCC2)C(F)(F)F` (configuration not stated), the Potency entry was “inactive”. The value for `CCC(=O)N1N=C(c2ccc(OC)cc2)CC1c1cn(-c2ccccc2)nc1-c1cccs1` (configuration not stated) was “inactive”. In the case of `Cc1cc(C)c2oc(C(=O)Nc3c(C(=O)Nc4ccccc4)oc4ccccc34)cc(=O)c2c1`, the Potency result was “inactive”.

For the compound `CCc1ccc(NC(=O)c2cnc3c(-c4ccccc4)c(C)nn3c2C)cc1`, the Potency result is “inactive”. In the case of `CC(C)CNC(=O)COC(=O)/C=C/c1ccco1` it was “inactive”; in that of `O=C(NCc1ccco1)c1cnn2c(C(F)(F)F)cc(-c3ccco3)nc12`, 50.1 µM (active); in that of `O=C(CCn1nnc2ccccc21)OCC(=O)c1ccc([N+](=O)[O-])cc1`, “inactive”.

Turning to `COc1ccc(C)cc1NC(=O)CN1c2cccc3cccc(c23)S1(=O)=O`, the Potency result was “inactive”. As for `COc1ccccc1-c1nnc(C2CCN(C(=O)c3ccc(Cl)cc3)CC2)o1`, the Potency result is “inactive”. For the compound `CC(C)(C)c1ccc(S(=O)(=O)N2CCN(C(=O)c3cc(-c4ccc(Br)cc4)n[nH]3)CC2)cc1`, the Potency entry was “inactive”.

With `Cc1cc(N=Nc2ccc3ccccc3c2)ccc1O`, the Potency result was “inactive”. Regarding `O=C1CN(C(=O)COC(=O)C2CC(=O)N(Cc3ccco3)C2)c2ccccc2N1` (configuration not stated), the Potency was 39.8 µM (active). As for `CCc1cccc(NC(=O)CN(c2ccc(C)c(C)c2)S(=O)(=O)c2ccsc2C(=O)OC)c1`, the Potency entry was “inactive”. Regarding `CCOc1ccc(C2C(C(=O)Nc3ccc(Cl)cc3)=C(C)Nc3nc(C(F)(F)F)nn32)cc1` (configuration not stated), the Potency entry is “inactive”. Turning to `CC(=O)N1c2ccc(S(=O)(=O)N3CCCCCC3)cc2CC1C(=O)NCc1ccccc1C` (configuration not stated), the Potency result was “inactive”. Regarding `CC(C)(C)NC(=O)NCc1ccco1`, the Potency result was “inactive”. With `CCN(C(=O)Cn1cnc2sc(C)c(S(=O)(=O)N3CCN(c4ncccn4)CC3)c2c1=O)c1ccccc1F`, the Potency entry was “inactive”.

For `CC(C)Oc1ccc(CNC(=O)C2CCN(c3nc4ccccc4n(C)c3=O)CC2)cc1`, the Potency entry is “inactive”. In the case of `COC(=O)C1=C(C)NC2=C(C(=O)c3ccccc32)C1c1ccc(-c2ccc(C(=O)O)cc2)o1` (configuration not stated) it was 20 µM (active); in that of `COc1ccccc1CN1CCC(CNC(=O)c2cnn(-c3ccccc3Cl)c2C2CCN(C(=O)OC(C)(C)C)CC2)CC1`, “inactive”. On to `COc1ccc(/C=C(/NC(=O)c2ccccc2)C(=O)Nc2cccc(C(=O)O)c2)cc1`, for which the Potency result is “inactive”. Turning to `Cc1cc(O)c(C(c2ccccc2)N2CCN(c3ccccc3F)CC2)c(=O)n1Cc1ccco1` (configuration not stated), the Potency was 3.16 µM (active).

In the case of `COc1ccc2cc(CCl)c(Cl)nc2c1`, the Potency was 31.6 µM (active).

`CCOC(=O)c1c(NC(=S)NC(=O)/C=C/c2cccs2)sc(C)c1C`: the Potency entry is “inactive”. As to `Cc1cccc(CSc2nc3ccncc3n2CC(=O)N(C)C2CCCCC2)c1`, the Potency result was “inactive”. In the case of `Cc1cc(C)nc(SC(C)C(=O)N/N=C/c2cccs2)n1` (configuration not stated) it was “inactive”. For `O=C(CSc1nc2ccccc2c(=O)n1CCCO)NC1CC1`, the Potency entry was “inactive”.

Take `N#CC1=C(N)Oc2c(ccc3cccnc23)C1c1ccncc1` (configuration not stated): the Potency result is “inactive”.

As for `COc1ccc(COCCN2CCN(S(=O)(=O)c3ccccc3)CCC2=O)cc1`, the Potency result is “inactive”. Take `COc1cccc(CNC(=O)Cn2c(=O)c3cccn3c3ccc(F)cc32)c1OC`: the Potency entry is “inactive”. On to `Cc1[nH]c(=O)c(C(=O)/C=C/c2ccccc2)c2c1CCCC2`, for which the Potency was 35.5 µM (active).

For `O=C(NCC12CC3CC(CC(C3)C1)C2)c1cc2nc(-c3ccccc3)cc(C(F)(F)F)n2n1`, the Potency result is “inactive”. Regarding `O=C(CC1OC(=O)c2ccccc21)NC1CCCCC1` (configuration not stated), the Potency entry was “inactive”. In the case of `O=C(CC(n1cncn1)C(Cl)(Cl)Cl)c1ccc([N+](=O)[O-])cc1` (configuration not stated) it was 0.282 µM (active); in that of `O=C(CSc1oc(-c2ccc(F)cc2)nc1S(=O)(=O)c1ccc(Br)cc1)NC1CCCCC1`, “inactive”. As to `Cc1nnc(NC(=O)C(c2ccccc2)c2ccccc2)s1`, the Potency result is “inactive”. In the case of `COc1cccc(NC(=O)CCNS(=O)(=O)c2ccc3c(c2)oc(=O)n3C)c1`, the Potency entry is “inactive”.

For `O=C(C1CC(=O)N(c2ccc(F)cc2)C1)N1CCN(c2ccccc2)CC1` (configuration not stated), the Potency entry is “inactive”. Turning to `O=C(NC1CC(=O)N(c2ccc(Cl)cc2)C1)C1CCCC1` (configuration not stated), the Potency result is “inactive”. As to `CCc1cc2c(cc(C(=O)OC)n2Cc2nc(-c3ccc(C)cc3)oc2C)s1`, the Potency result was “inactive”.
